Screening data as filed in PubChem.
Compounds with a hit are over-represented: about 7.2% of the library has one in this group of screens.
AHR activator = AHR activators, primary screen, cell-based, luminescence, luciferase reporter, human. AHR-responsive luciferase reporter cells. 320,000 tested, 2.5% active. AID 2796, 2010. activation, % at 5 µM; in the data active means activation above about 47%
Target sequence (P35869 whole entry, looked up): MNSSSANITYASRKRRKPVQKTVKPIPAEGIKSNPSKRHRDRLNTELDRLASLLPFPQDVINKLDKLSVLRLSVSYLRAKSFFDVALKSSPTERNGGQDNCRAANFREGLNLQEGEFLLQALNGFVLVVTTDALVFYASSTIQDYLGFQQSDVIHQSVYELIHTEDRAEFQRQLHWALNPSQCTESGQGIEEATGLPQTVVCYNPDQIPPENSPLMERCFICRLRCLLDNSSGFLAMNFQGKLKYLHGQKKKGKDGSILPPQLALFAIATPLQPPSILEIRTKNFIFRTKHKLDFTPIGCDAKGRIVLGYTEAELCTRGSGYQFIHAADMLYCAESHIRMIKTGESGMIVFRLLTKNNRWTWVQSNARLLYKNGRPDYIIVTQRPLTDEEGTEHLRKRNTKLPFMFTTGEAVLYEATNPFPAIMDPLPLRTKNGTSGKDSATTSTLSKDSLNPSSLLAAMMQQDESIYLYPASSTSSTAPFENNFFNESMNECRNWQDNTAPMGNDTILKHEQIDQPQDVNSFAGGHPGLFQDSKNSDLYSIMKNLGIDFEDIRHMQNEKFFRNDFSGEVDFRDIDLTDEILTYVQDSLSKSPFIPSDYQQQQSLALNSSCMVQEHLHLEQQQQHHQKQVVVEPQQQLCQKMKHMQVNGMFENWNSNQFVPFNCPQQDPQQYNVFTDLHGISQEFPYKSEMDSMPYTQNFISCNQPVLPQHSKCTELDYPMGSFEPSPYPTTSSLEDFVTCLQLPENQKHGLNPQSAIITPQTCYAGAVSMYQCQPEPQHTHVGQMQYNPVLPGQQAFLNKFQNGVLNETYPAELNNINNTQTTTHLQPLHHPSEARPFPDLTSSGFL
VLA-4 inh = inhibition in human VLA-4 binding assay, primary screen, VLA-4 allosteric modulator project, MLPCN library, flow cytometry, VLA-4 expressing cells. Integrin alpha-4 (Homo sapiens), P13612. ligand binding flow cytometry. inhibition, % (about 7 µM as worked out from the volumes in the protocol). 330,000 tested, 0.2% active. AID 2557, 2010; in the data active means inhibition above about 50%
SUMO Mot1 rescue = yeast Mot1-301 growth rescue at high temperature, primary screen, SUMOylation pathway inhibitor project, S. cerevisiae, ATP luminescence, 38.5C; AID 2716, 2010; 320,000 tested, 1% active; growth rescue, % at 18.8 µM; S. cerevisiae Mot1-301 growth rescue; percent above DMSO median, 100 means doubled;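 active means every valid replicate shows activation above 250% relative to neutral control wells; inactive means the rest, any valid replicate at or below 250%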
Efflux pump mplx = inhibitors of Candida efflux pumps in yeast, primary screen, S. cerevisiae, Nile Red, multiplex; S. cerevisiae Candida pump triplex; 330,000 tested, 0.44% active; inhibition, % at 10 µM; AID 485275, 2010;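 active means plate passing quality check with inhibition over a set limit, or well fluorescence over plate mean plus 4 SD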;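 further: Nile Red retained in pooled yeast measured as flow cytometry median fluorescence; higher means more Nile Red kept so more efflux inhibition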
A1 inh = caspase 3/7 activation in MEF A1-2A-BIM cells, primary screen, A1 inhibitor project, cell-based, luminescence, HTS | Caspase-Glo 3/7 luminescence, 3 h; percent of clofoctol response, vehicle zero | caspase activation, % (no concentration beside the values) | 330,000 tested, 0.066% active | AID 2462, 2010;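 active means over half of replicate activation scores above 10%, or exactly half above 10 with the replicate mean above 10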
ALR inh = inhibitors of human ALR sulfhydryl oxidase, primary screen, biochemical, H2O2 detection, HRP-luminol luminescence, single point; purified ALR, DTT oxidation; FAD-linked sulfhydryl oxidase ALR (Homo sapiens), P55789; 290,000 tested, 3.8% active; inhibition, % (test concentration not listed); AID 485317, 2010;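 active means mean replicate inhibition above about 79%, with every replicate also reaching it, limit read from the data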
AHR act cf = AHR activators, confirmation, cell-based, luminescence, luciferase reporter, human. shares compounds with AHR activator. 2,300 tested, 87% active. AID 2845, 2010. activation, % at 9 µM. human cells, AHR-responsive luciferase reporter; in the data active means activation above about 49%;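 further: HepG2 hepatoma cells carrying a DRE-driven firefly luciferase reporter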
PXR act counter = human PXR activators, counter-screen for AHR activator project, cell-based, luciferase luminescence | 2,300 tested, 88% active | cell-based PXR reporter | activation, % at 11.6 µM | shares compounds with AHR activator; in the data active means activation above about 11%;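 further: human hepatoma DPX-2 cells expressing full-length human PXR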
Large screens that a line does not name were inactive (follow-up assays come after a bar, where shown).

CN1C2C=C3C(C#N)=C(N)C(C#N)(C#N)C(c4ccc(Br)cc4)C3C1CC2 (centres undefined)	AHR activator 110.1 (no result: ALR inh) | AHR act cf 78.5 | PXR act counter 106.7
Clc1ccc(Nc2nc3ccccc3n3nnnc23)cc1	AHR activator 81 | AHR act cf 104 | PXR act counter 50
Cc1cc(C#N)c(C)n1-c1cc(S(=O)(=O)N2CCOCC2)ccc1N1CCCC1	none
CCOC(=O)c1sc(Nc2nc3c(OC)cccc3s2)nc1C	AHR activator 84 | AHR act cf 127 | PXR act counter 72
CCCn1c(SCC(=O)NC(C)C)nc2sc3c(c2c1=O)CCC3	none
Cc1ccccc1-c1cc(-c2ccccc2O)n[nH]1	AHR activator 112 | AHR act cf 95 | PXR act counter inactive
Oc1ccccc1-c1cc(-c2ccccc2)n[nH]1	AHR activator 98, SUMO Mot1 rescue 338 | AHR act cf 88 | PXR act counter 13
CCN(CC)c1nc(-c2ccccc2)nc2ccccc12	AHR activator 108 | AHR act cf 78 | PXR act counter 91
N=C1SC(CC(=O)Nc2ccc([N+](=O)[O-])cc2)C(=O)N1c1ccccc1 (centres undefined)	none
OCCCNc1nc(-c2ccc(Cl)cc2)nc2ccccc12	AHR activator 88, ALR inh 98 | AHR act cf 104 | PXR act counter 62
Cc1c(C(=O)N2CCCCC2)c(S(=O)(=O)Nc2cccc(Br)c2)c(C)n1C	none
CCOc1cc(/C=N/NC(=O)c2ccccc2OCc2ccc(F)cc2)ccc1O	none
CCOC(=O)C1CCCN(CC(=O)N(C)c2c(N)n(Cc3ccccc3)c(=O)[nH]c2=O)C1 (centres undefined)	none
C=CCn1cc(/C=C2/NC(=O)NC2=O)c2ccccc21	AHR activator 97.0 (no result: ALR inh) | AHR act cf 90.7 | PXR act counter 35.3
Cc1csc(NC(=O)CSc2ccc3nnc(-c4ccncc4)n3n2)n1	AHR activator 92 | AHR act cf 65
O=C(COc1ccccc1)N1CCN=C1SCc1ccccc1F	none
Cc1c(C(=O)N/N=C/c2ccc(N3CCOCC3)cc2)nc2ccccn12	none
O=c1c2ccccc2nc(-c2ccoc2)n1CCc1ccccc1	AHR activator 125 (no result: ALR inh) | AHR act cf 102 | PXR act counter 41
CSc1nc(-c2ccccc2)nc(N)c1C(C)=O	none (no result: ALR inh)
Cc1onc(-c2ccccc2)c1C(=O)N/N=C/c1c(F)cccc1Cl	none
CCc1ccc(/C(C)=N/NC(=O)c2c[nH]c3ccccc23)s1	AHR activator 141 | AHR act cf 115 | PXR act counter 59
CC(=O)c1c(C)nc(-c2ccc(Cl)cc2)nc1N	AHR activator 92 | AHR act cf 130 | PXR act counter 33
c1ccc(Nc2nnc(-c3cccnc3)s2)cc1	none (no result: ALR inh)
c1ccc(CNc2c3c(nc4ncnn24)CCC3)cc1	none (no result: SUMO Mot1 rescue)
O=C(Nc1nc(-c2cc(F)ccc2F)cs1)c1cccc(N2C(=O)CCC2=O)c1	none (no result: ALR inh)
Cc1cccc(-c2oc3ccccc3c2C#CCCO)c1	AHR activator 97 | AHR act cf 68 | PXR act counter 24
CN1CCN(CC(=O)Nc2c(C(=O)c3ccccc3)oc3ccccc23)CC1	AHR activator 79 (no result: ALR inh) | AHR act cf 61 | PXR act counter 20
CSCC[C@H](NC(=O)OC(C)(C)C)C(=O)NCC1CCC(C(=O)N[C@@H](Cc2ccccc2)C(=O)O)CC1 (some centres undefined)	none
O=C(c1ccc(CS(=O)(=O)c2ccc(Br)cc2)o1)N1CCN(C2CCCCC2)CC1	none
CCNC(=S)N=Nc1c(O)[nH]c2ccc(C(C)C)cc12	AHR activator 123 | AHR act cf 72 | PXR act counter 80
Cc1onc(-c2c(F)cccc2Cl)c1C(=O)OCC(=O)c1c(N)n(C)c(=O)n(C)c1=O	none
Nc1c2nc(-c3ccccc3Cl)[nH]c(=O)c2nc(=O)n1-c1ccccc1	AHR activator 87 | AHR act cf 95 | PXR act counter 19
c1ccc2oc(-c3ccc4nc[nH]c4c3)nc2c1	AHR activator 97.1 | AHR act cf 146.8 | PXR act counter 14.1
CNC(=O)c1ccsc1NC(=O)c1sc2ccccc2c1Cl	AHR activator 120 | AHR act cf 116 | PXR act counter 19
C/C(=N/Nc1ccccc1[N+](=O)[O-])c1ccc([N+](=O)[O-])cc1	none
CNc1oc(/C=C/c2ccccc2)nc1C#N	AHR activator 136 | AHR act cf 112 | PXR act counter 18
CN(C)c1ccc(N=Nc2ccccc2C(=O)OCC(=O)N(C)c2ccccc2)cc1	none (no result: ALR inh)
CC(=O)N1CCc2ccc(S(=O)(=O)N3CCN(C)CC3)cc21	none
C/C(=N\NC(=O)c1c[nH]c2ccccc12)c1ccco1	AHR activator 92 | AHR act cf 159 | PXR act counter 24
CC(=O)Nc1cccc(C(=O)/C=C/c2ccc(/C=C/C(=O)c3cccc(NC(C)=O)c3)cc2)c1	none
C#Cc1ccc2c(c1)COc1c3ccccc3nn1-2	AHR activator 88.2 | AHR act cf 62.0 | PXR act counter 25.0
CCOc1ncccc1C(=O)N(CC)CC(=O)NCc1ccc(F)cc1	none
COc1cccc(Nc2nc(-c3cccs3)nc3ccccc23)c1	AHR activator 88 | AHR act cf inactive | PXR act counter 68
Fc1cccc2sc(Nc3nc4cc5c(cc4s3)OCO5)nc12	AHR activator 130.1 | AHR act cf 120.7 | PXR act counter 12.1
CCc1c2ccccc2nn1-c1ccccc1C(=O)C(C)=O	none
CCCCN1C(=S)SC(C)(C)C1/[N+]([O-])=C/c1ccc(S(=O)(=O)NC)cc1 (centres undefined)	none
[O-]/[N+](=C/c1cccnc1)c1ccc(Br)cc1	AHR activator 93 (no result: ALR inh) | AHR act cf 117 | PXR act counter 18
COCCN(CCOC)c1nc(-c2ccc(Cl)cc2)nc2ccccc12	AHR activator 118 | AHR act cf 83 | PXR act counter 70
Cn1nc(C(=O)Nc2nc3ccccc3[nH]2)c2ccccc2c1=O	AHR activator 98 | AHR act cf 73 | PXR act counter 19
